Laboratory results: PubChem BioAssay (NCI)
About 83,000 compounds went through this panel and 20% of them were active in at least one assay; those are over-represented in the sample as a whole.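 Method: cells in 96-well plates; compound added at one concentration; 48 h incubation; percent growth measured; values under 10 scored active.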 Values without a mark were called inactive. The source made the active and inactive calls.

These compounds were tested on SR leukemia (assay: NCI-60 one-dose screen, 48 h (100 = growth as untreated, 0 = no growth, -100 = all killed)). Details: 10 µM unless noted.
Method: Growth inhibition of the SR human tumor cell line is measured as a screen for anti-cancer activity. Cells are grown in 96 well plates and exposed to the test compound for 48 hours. Compounds are tested at a single concentration, which is 10^-5 M for most compounds. The reported endpoint is percent growth (GI% or GIPRCNT), where numbers from 0 - 100% represent growth inhibition, and numbers from -100% - 0 represent cell death. For example, a value of 40 represents 60% growth inhibition. A value of 0 means no net growth occurred over the course of the experiment. A value of -40 indicates 40% of cells at the beginning of the experiment died by the end of the experiment. A value of -100 means all cells are dead at the end of the experiment.
NCI-60 Human Tumor Cell Lines Screen was performed using the standard one-dose NCI protocol, which is described in more detail at https://dtp.cancer.gov/discovery_development/nci-60/default.htm.
Compounds with GIPRCNT values below 10 were considered active. Activity score was based on GIPRCNT using the following formula: […]
Score is 0 for GIPRCNT values of 100 or above, 50 for GIPRCNT values of 0, and 100 for GIPRCNT values of -100.
O=[N+]([O-])c1ccc(O)c2ncccc12 showed a growth of 21.5%. In the case of CC(=O)OCC1OC([S-])C(OC(C)=O)C(OC(C)=O)C1OC(C)=O.[Au+].c1ccc(CN2[CH-]N(Cc3ccccc3)C(c3ccccc3)=C2c2ccccc2)cc1, the growth is reported as -8.38% [4.75 µM] (active). In the case of COc1ccc(OC2=C(C#N)C(=N)N3c4ccccc4Sc4ccccc4C3N2)cc1 (stereo not given), the growth is reported as 104%. Work on O=C(O)C[C@H](O)C[C@H](O)/C=C/c1c(C2CC2)nc2ccccc2c1-c1ccc(F)cc1 yielded a growth of 12.1%. COc1ccccc1CNCCCCCCCCCCCCN1C(=O)c2ccc3c4c(ccc(c24)C1=O)C(=O)N(CCCCCCCCCCCCNCc1ccccc1OC)C3=O was tested, and the growth was 7.77% (active). COc1ccc(OC)c2ncccc12 gave a growth of 99%. Compound COc1cc(/C=C/C(=O)CC(=O)/C=C/c2cc(Br)c(OC)c(OC)c2)cc(Br)c1OC has a growth of 49.6%. Cn1c2ccc(Cl)cc2c2nn(C(=O)c3ccccc3)c(=O)nc21 gave a growth of 93%. In the case of Cc1cc(=O)oc2c1ccc1oc(C(=O)c3ccccc3)c(C)c12, the growth is reported as 60.3%. For CON=C1C[C@]2(C[C@@H]3C[C@@H](C/C=C(\C)C[C@@H](C)/C=C/C=C4\CO[C@@H]5[C@H](O)C(C)=C[C@@H](C(=O)O3)[C@]45O)O2)O[C@H](/C(C)=C/C(C)C)[C@H]1C, the growth was -39.5% (active). CC(=O)c1cc(C)c(OC(=O)c2ccccc2)c(C)c1 was tested, and the growth was 82.8%. In the case of CCCC1=NNC(=O)C1, the growth is reported as 103%. In the case of COc1ccc(-c2nc(Nc3ccc(F)cc3)nc(Nc3ccc4c(c3)nc(C)n4Cc3ccccc3)n2)cc1, the growth is reported as -20.4% (active). O=C(Nc1ccccc1O)c1ccc(NS(=O)(=O)c2cccc3cccnc23)cc1 was tested, and the growth was 32.8%. With O=c1c2cc(F)ccc2oc2c(NCCNCCO)nc3ccccc3c12 the growth was -28.7% (active). In the case of CC(C)(C)[Si](C)(C)OC1[C@@H](O[Si](C)(C)C(C)(C)C)[C@@H](CNC(=O)NC(=O)C(F)(F)F)O[C@H]1n1cnc2c(NC(=O)Nc3ccccc3)ncnc21 (stereo not given in full), the growth is reported as -41.9% (active). NC(=O)c1cc(I)ccc1NC(=O)COc1ccccc1 gave a growth of 20.2%. With COC(=O)CCC(=O)c1ccccc1 the growth was 90.9%. O=C(CC(O)c1ccccc1)Nc1ccccn1 (stereo not given) was tested, and the growth was 86.9%. For NC(=S)N/N=C1\c2ccccc2-c2c(F)c(F)c(F)c(F)c21, the growth was 2.57% (active). Clc1cccc(Cl)c1Nc1ccc2nnc(-c3ccncc3)n2n1 showed a growth of 62.4%. Compound Cc1ccccc1-c1cc(-c2ccc(Br)s2)[nH]c(=O)c1C#N has a growth of 100%. With CCN1CCN(c2ccc(Nc3ncc4ccc5ncn(C(C)C)c5c4n3)nc2)CC1 the growth was 3.9% (active). For COc1cc(C(=O)N(C(C)C)C2CCCCC2)cc(OC)c1OC, the growth was 99.5%. In the case of COc1ccc(NS(=O)(=O)c2ccc(-c3cnc(C4CC4)o3)cc2)cc1, the growth is reported as 40.8%. With O=S(=O)(Nc1ccccc1Cl)c1ccc(-c2cnc(C3CC3)o2)cc1 the growth was 41.5%. CCCCC(=O)N/N=C/c1cc(I)cc(I)c1O gave a growth of 16.8%. Work on O=S(=O)(/N=C1C=C/C(=N\S(=O)(=O)c2ccccc2)c2ccccc2\1)c1ccccc1 yielded a growth of 107%. O=C1CN2CCC1C/C2=C\c1ccnc2c(Cl)cccc12 (stereo not given) was tested, and the growth was -24% (active). In the case of COc1nc2c(cc1S(=O)(=O)c1ccccc1)CCc1c-2cnn1-c1ccccc1, the growth is reported as 45.4%. In the case of COC(=O)c1c2c(c(C)[n+]([O-])c1C)C(=O)C=C(NCc1cccc(OC)c1)C2=O, the growth is reported as -8.2% (active). Work on CN1CCN(c2nc(-c3ccncc3)nc3sc4c(c23)CCCCCC4)CC1 yielded a growth of 32.5%. With COc1cc2cc(Oc3ccc(NC(=O)Nc4ccc(Cl)c(C(F)(F)F)c4)cc3)c(C)nc2cc1OCCN1CCCCC1 the growth was -15.9% (active). Cc1ccc(C(=O)Nc2ccccc2N)cc1 was tested, and the growth was 68%. Cc1cc(NS(=O)(=O)c2ccc(NC(=O)COc3ccc(-c4cc5ccccc5[nH]4)cc3)cc2)no1 was tested, and the growth was -5.32% (active). Compound CCN1CCN(C(=S)SCC(=O)Nc2nc3ccc(OC)cc3s2)CC1 has a growth of 88.3%. C=C1CC[C@@H]2[C@@](C)(CCC[C@]2(C)C(=O)O)[C@@H]1CC[C@H](CO)CCO gave a growth of 85.2%. Compound CN1CCN(C(=O)OCCOCCOC(=O)N2CCN(C)CC2)CC1 has a growth of 95%. With COc1ccc(/C=N/OCC(O)CNCc2ccccc2)cc1OC1CCCC1 (stereo not given) the growth was 87%. FC(F)(F)Oc1ccc2c(c1)C[C@H]1C[C@@H](c3ccoc3)N2O1 was tested, and the growth was 98.3%.
